# Screening results deposited in PubChem by several laboratories.
# An excerpt weighted towards active compounds, which were near 32% of everything screened.
# CYP2C19 inhib: human CYP2C19 inhibition | 96,000 compounds, 21% hits | inhibition, % at 5 µM | CYP2C19 Supersomes, luciferin-H EGE luminescence, 30 min | P33261;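 active = CYP2C19 inhibition above a set limit at 5 µM in the primary screen, cut at about 50% in these data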;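 also: plate controls were negative control wells for no effect and 2.5 mM tranylcypromine positive control for full effect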
# Target sequence (P33261 whole entry, looked up): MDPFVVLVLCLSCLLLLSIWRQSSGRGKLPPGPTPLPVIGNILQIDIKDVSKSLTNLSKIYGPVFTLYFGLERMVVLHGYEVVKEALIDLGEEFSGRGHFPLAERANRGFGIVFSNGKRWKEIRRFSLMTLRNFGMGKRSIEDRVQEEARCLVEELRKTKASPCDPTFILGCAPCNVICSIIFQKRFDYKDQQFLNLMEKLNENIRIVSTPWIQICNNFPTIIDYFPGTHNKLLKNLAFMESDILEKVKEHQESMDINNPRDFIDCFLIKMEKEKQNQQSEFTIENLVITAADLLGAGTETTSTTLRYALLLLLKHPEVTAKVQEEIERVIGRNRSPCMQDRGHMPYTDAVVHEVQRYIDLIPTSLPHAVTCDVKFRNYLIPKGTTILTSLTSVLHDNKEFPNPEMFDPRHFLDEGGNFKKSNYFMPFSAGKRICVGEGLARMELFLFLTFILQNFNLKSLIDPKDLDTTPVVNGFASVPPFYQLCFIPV
# PostGolgi yeast: growth inhibition of a yeast mutant, post-Golgi transport screen | post-Golgi transport phenotypic cell assay | inhibition, % at 10 µM | 98,000 compounds, 0.9% hits | AID 739;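 also: yeast cells grown in 1536-well plates; yeast grown about 18 h at 30C before absorbance read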
# CYP2C19 activ: increases human CYP2C19 enzyme activity; P33261; recombinant CYP2C19, luciferin-H EGE luminescence; hits give high values; 0 = fully inhibited enzyme, 1 = untreated enzyme; activation factor at 5 µM; 96,000 tested, under 10 active; AID 1025;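 active = activation factor of at least 2 at 5 µM in the primary screen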;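 also: 0 = wells with 2.5 mM tranylcypromine and 1 = vehicle-only wells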
# PostGolgi ctrl: growth of the yeast control strain, post-Golgi counter-screen | efflux-deficient yeast background strain, growth absorbance A615, 16 h | AID 738 | inhibition, % at 10 µM | 98,000 compounds, 5% hits
# CYP2C9 act: increases human cytochrome P450 2C9 activity; activation factor at 5 µM; recombinant CYP2C9, luciferin-H conversion, luminescence; hits give high values; factor 1 = untreated enzyme, 0 = blocked; AID 1024; 96,000 compounds, 1.4% hits;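 active = activation factor of 2 or more for CYP2C9 at a 5 µM dose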;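 also: 0 = sulfaphenazole-blocked wells and 1 = vehicle-only wells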
# CYP2C9 inhib: inhibitors of human CYP2C9; P11712; CYP2C9 Supersomes, luciferin-H conversion, luminescence; inhibition, % at 5 µM; 96,000 compounds, 20% hits; AID 777;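 active = blocking of liver enzyme CYP2C9 beyond about 50% at 5 µM, limit read from the data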
# An asterisk follows results filed as active; / = no result shown. Rule as the data show it, unless noted: active = inhibition above about 30%; inactive = the rest.
SMILES,CYP2C19 inhib,PostGolgi yeast,CYP2C19 activ,PostGolgi ctrl,CYP2C9 act,CYP2C9 inhib
CCCC1(c2ccccc2)NC(=O)N(CC(=O)c2[nH]c(C)c(C(=O)OCC)c2C)C1=O (stereo unspecified),94*,2,0.1,3,0,98*
CCCCS/C(N)=N/N=C/c1ccccc1O,88*,-1,0.1,0,0.2,82*
CN1/C(=C\C=Nc2ccccc2)C(C)(C)c2ccccc21,1,3,1,8,1,1
COc1ccc(CC(=O)N2CCN(c3ccccn3)CC2)cc1,/,2,/,2,/,/
O=C(NCc1ccco1)c1ccc2c(c1)C(=O)N(Cc1ccccc1)C2=O,19,-4,0.8,44*,0.8,22
CCOc1ccc(Cl)cc1S(=O)(=O)n1nnc2ccccc21,98*,4,0,-3,2*,-104
CN(CC(=O)N1CCc2ccccc2C1)S(=O)(=O)c1ccc2c(c1)c(=O)n(C)c(=O)n2C,-17,1,1.2,-1,0.9,12
O=C(CNC(=O)C1CCCCC1)NC1=NCCS1,15,-3,0.8,-2,0.9,10
CSCCC(NC(=O)C1CC1)c1nc2ccccc2[nH]1 (stereo unspecified),13,1,0.9,2,0.9,6
COC(=O)c1cc2ccsc2n1Cc1nc(-c2ccc(OC)cc2)oc1C,32,-16,0.7,4,0.4,59*
Cc1onc(-c2ccccc2Cl)c1C(=O)Nc1c(C)n(C)n(-c2ccccc2)c1=O,0,4,1,-4,1,-3
CCCC1=Nc2cc(C(=O)NCCCOCC)ccc2Sc2ccccc21,30,0,0.7,21,0.6,44
CCN(CC)c1ccc(NC(=O)CSc2nc3ccccc3c(=O)[nH]2)cc1,19,-20,0.8,5,0.6,38
COc1ccc(S(=O)(=O)N(CC(=O)Nc2cc(C)on2)Cc2ccccc2)cc1,81*,1,0.2,16,1,1
COc1ccc(S(=O)(=O)O/N=C2\CCCc3ccccc32)cc1,42,13,0.6,-2,1.6,-56
CC(O)CNc1nc2c(c(=O)n(C)c(=O)n2C)n1Cc1cccc(C(F)(F)F)c1 (stereo unspecified),32,-3,0.7,7,0.7,29
O=C(CCc1ccccc1)Nc1cccc(NC(=O)CCc2ccccc2)c1,45,0,0.5,-10,0.1,88*
Cc1cccc(/C=C/C(=O)c2cc(Br)ccc(=O)c2O)c1,8,-1,0.9,0,0.8,22
CCc1ccc(N/C(SCc2ccccc2C)=C(/C#N)C(=O)NCc2ccco2)cc1,57*,17,0.4,0,0.4,64*
CCN(CC)c1ccc(NC(=O)COc2ccc(C)cc2)cc1,66*,/,0.3,/,1.5,-54
CCOC(=O)N1CCN(CC(=O)Nc2ccc(C)c(Br)c2)CC1,51*,0,0.5,-3,0.7,28
O=c1[nH]c2c(cc1CNCCN1CCOCC1)c(-c1cccc(F)c1)nn2-c1ccccc1,4,/,1,/,0.8,20
O=C(NCc1ccccc1)C(c1cccnc1)N(Cc1ccco1)C(=O)c1ccccn1 (stereo unspecified),8,-9,0.9,6,0.7,32
COCCNC(=O)CN1CCOc2ccccc21,1,1,1,3,1,-4
CCOC(=O)C1=C(Cc2ccc(F)cc2)C(=O)c2ccccc2C1=O,87*,0,0.1,24,0.6,42
SMILES,CYP2C19 inhib,PostGolgi yeast,CYP2C19 activ,PostGolgi ctrl,CYP2C9 act,CYP2C9 inhib
CCCc1nn(C)c2c1C(c1cccnc1)C(C#N)=C(N)O2 (stereo unspecified),-8,-5,1.1,-4,1,1
CCCNC(=O)N1CCN(c2nc(C(C)C)c3c(c2C#N)CC(C)(C)OC3)CC1,87*,-2,0.1,10,0.2,80*
CCNc1nnc(-c2ccncc2)s1,71*,6,0.3,0,0.8,23
C=CCn1c(N)c(C(=O)NCCC2=CCCCC2)sc1=S,5,-17,1,-4,0.8,22
O=c1c2ccccc2ncn1CCCSc1ccc(Cl)cc1,22,0,0.8,42*,0.6,36
O=C(NCCc1cccc(Cl)c1)c1cccnc1,40,/,0.6,6,1,-2
CCC1(COC(NC(=O)c2cccnc2)(C(F)(F)F)C(F)(F)F)COC1,10,6,0.9,20,0.9,10
